# Results published in ChEMBL document CHEMBL3988442, “University of Dundee, Small-Polar-MMV Screening Library” (2021).
# “And” between values parts separate entries of the source, which are not always exact repeats. Equal values may be shown once. In all, about 34,000 compounds went through this assay and about 290 (0.85%) showed an effect of 50% or more. The list comes from a sample in which strong results are over-represented; it also holds similar structures and randomly drawn compounds.
# Tested on: Plasmodium falciparum
# Test: Plasmodium falciparum sporozoite viability assay
# Format: functional, organism-based
# Set-up: scale not given: in the data most compounds retested in dose-response had high values
Structure (SMILES),Percent Effect [%],Percent Effect (10 mM as filed; unlikely as a test dose)
CCCN1Cc2ccccc2CC1C(=O)NC (stereo unspecified),-3.834,–
O=C(N[C@@H]1CN(Cc2ccc3cc[nH]c3c2)C[C@H]1O)c1cnccn1,-1.172,–
COCCN(C)c1ccc(NCc2ccsc2)nc1,–,67.62% and 57.94%
CCOCC1CN(C(=O)c2ccncn2)Cc2cnn(CC)c21.O=C(O)C(F)(F)F (stereo unspecified),-5.589,–
COC(=O)c1sc(NCc2ccc(N3CCC(O)CC3)c(F)c2)nc1Cl,–,-24.87% and -16.11% and -1.959%
CC(=O)N1Cc2ccccc2CC1C(=O)Nc1cc(C)ccn1 (stereo unspecified),–,71.78% and 85.23%
Cc1cnn(CC2CCCN2C(=O)c2ccccc2-n2cccn2)c1 (stereo unspecified),9.109,–
O=S(=O)(c1ccccc1)N1CC[C@]2(C[C@@H](OCC3CC3)CO2)C1,-7.967,–
CCOC(=O)CSc1ccc(-c2nc(CC)no2)cn1,–,40.67% and 46.73%
Cc1ccn(CCC(=O)N2CCCC(Cc3cccnc3)C2)n1 (stereo unspecified),1.172,–
c1ccc2sc(N3CCC4(CCCN4Cc4ncc[nH]4)CC3)nc2c1,–,21.32% and 38.1%
COc1ccc(-c2ccnc(C3CCNCC3)c2)cc1.Cl,12.14,–
Oc1nnc(-c2ccccc2)c2sc(N3CCCCC3)nc12,–,60.86% and 56.27%
CC(=O)N1CCCC1(C)c1nc(C)no1 (stereo unspecified),0.7282,–
CN(C)CCNC(=O)[C@H]1C[C@@H]2CN(C(=O)NCc3ccccc3)C[C@H]1O2.O=C(O)C(F)(F)F,-11.68,–
CCn1ncc2c1CCCC2NCc1csc(COC)n1 (stereo unspecified),–,-19.65% and -19.45%
Cc1nc2cc(-c3nccn3C)nn2c(N2CCCC2)c1C,12.19,–
Cc1cc(C)nc(N2CCC(CNC(=O)c3ccccn3)CC2)n1,1.904,–
Cc1nn(C)cc1CN(C)Cc1cc2c(cc1OC(F)F)OCO2,5.075,–
CN1CCN(C(=O)[C@H]2CC[C@@H]3[C@@H](CCN3Cc3nccs3)O2)CC1,-3.61,–
Cc1cnccc1-n1nc(C(C)C)nc1CCN(C)S(C)(=O)=O,–,-20.65% and -22.07%
Cc1n[nH]c(C2CN(C(=O)c3cc4c(s3)CCC4)CCO2)n1 (stereo unspecified),–,-3.516% and -12.52% and -10.81%
c1ccc(-c2nccc(N3CCc4c(ncn4C4CC4)C3)n2)cc1,–,47.31% and 54.94% and 44.8%
Cc1ccc(CNC(=O)NC(C)Cn2cccn2)cn1 (stereo unspecified),11.6,–
CN1CCCN(C(=O)NCc2cccnc2-n2cccn2)CC1,-0.7887,–
Cc1cc(Nc2ccccn2)nc(C2CCCN(CCO)C2)n1.O=CO (stereo unspecified),9.991,–

Structure (SMILES),Percent Effect [%],Percent Effect (10 mM as filed; unlikely as a test dose)
CC(C)c1nnc(NC(=O)NC2CCN(Cc3ccccc3)C2)s1 (stereo unspecified),14.49,–
Cn1cc(C(=O)N2C[C@@H]3CN(S(C)(=O)=O)CCO[C@@H]3C2)cn1,-2.6,–
c1cc(N2CCOCC(Cc3ccc4[nH]ccc4c3)C2)ncn1 (stereo unspecified),5.765,–
Brc1cccc(-c2nnc(CNCCn3cccn3)o2)c1,2.399,–
CN(C)C(=O)NC1COC2(CCN(Cc3ccccc3)CC2)C1.O=C(O)C(F)(F)F (stereo unspecified),–,-6.642% and -9.604% and -2.422%
CC1CCc2nn(CCNC(=O)Cc3ccccc3F)c(=O)cc2C1 (stereo unspecified),–,-25.04% and -6.135% and -21.75%
O=C(NCCNc1cc(N2CCCC2)cnn1)Nc1ccccc1F,–,88.21% and 92.16%
CCc1[nH]ncc1C(=O)N1CCCC(n2cncn2)C1 (stereo unspecified),-4.375,–
CO[C@H]1C[C@@H](O)C12CCN(C(=O)NCc1ccco1)CC2,8.391,–
CSCc1cc(F)ccc1CNC(=O)N1CCOCC1,1.579,–
CCn1ccc(C(=O)N2CCOC(c3nc(-c4cccs4)no3)C2)n1 (stereo unspecified),–,-10.26% and 14.68% and 1.172%
CNc1cc(C)nc(N2C[C@H](NC(=O)C3CCOCC3)[C@@H](C3CC3)C2)n1,–,-9.822% and -7.832% and -7.881%
O=C(O)CCCNC(=O)N1CCc2c([nH]c3ccc(Cl)cc23)C1,–,31.15% and 28.91%
CCn1c(N)nc2cc(C(=O)NCCc3ccccc3F)cnc21,–,83.82% and 65.98%
O=C(NCc1ccccn1)c1cnc(C2CCCN2)cn1 (stereo unspecified),-5.932,–
O=C1CCCN1Cc1nnc2n1CCN(Cc1ccco1)C2,15.42,–
Cc1cc(C(=O)N2CCCC(n3cncn3)C2)no1 (stereo unspecified),2.312,–
CC(=O)N1CCOC(c2ccnc(N(C)C)n2)C1 (stereo unspecified),3.741,–
OCC1CCCN1c1cc(NCc2ccsc2)ncn1 (stereo unspecified),11.95,–
CC(C)(CO)Nc1ccc(-c2nc(-c3ccccc3F)no2)cn1,–,13.89% and 24.65%
Cc1nc(CN2CCCC(NCc3nc4ccccc4s3)C2)no1 (stereo unspecified),12.82,–
CCc1nc(C2CCCN(C(=O)NCCOC)C2)no1 (stereo unspecified),15.54,–
CC(C)c1ncc2c(n1)CN(Cc1nc(-c3ccsc3)no1)CC2,18.76,–
COc1cccc(CN2CCCCCC2c2cccc(C)c2)c1O (stereo unspecified),–,44.13% and 43.49% and 59.81%
Cc1csc(NC(=O)c2cnc(C3CCCN(C)C3)cn2)n1 (stereo unspecified),–,50.33% and 85.32% and 71.26%
